# Measured values as given in the supplement of paper PMC8728848.
# The sample as a whole holds a higher share of the strongest signals than the screen did.
# Tests used:
# Assay in all cases: glycan array binding signal (z-score within array); higher = stronger binding
# Details in all cases: glycan notation: IUPAC condensed, linker removed; mutation: Y228W
# [1] = biological target: Gal(b1-4)GlcNAc(b1-3)Gal(b1-4)GlcNAc(b1-3)Gal(b1-4)GlcNAc(b1-2)[Gal(b1-4)GlcNAc(b1-3)Gal(b1-4)GlcNAc(b1-3)Gal(b1-4)GlcNAc(b1-6)]Man(a1-6)[Gal(b1-4)GlcNAc(b1-3)Gal(b1-4)GlcNAc(b1-3)Gal(b1-4)GlcNAc(b1-2)Man(a1-3)]Man(b1-4)GlcNAc(b1-4)[Fuc(a1-6)]GlcNAc
# In short: (§1)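 The binding signal is a Z-score computed within each array. Data were drawn from 3228 arrays in the Consortium for Functional Glycomics database, restricted to those with a known protein sequence. Scores were averaged over arrays of the same protein sequence at different concentrations or buffers, and over linkers, and negative values can be taken as non-binding.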
# [2] = biological target: Gal(b1-4)GlcNAc(b1-3)Gal(b1-4)GlcNAc(b1-3)Gal(b1-4)GlcNAc(b1-3)Gal(b1-4)GlcNAc(b1-3)Gal(b1-4)GlcNAc(b1-2)Man(a1-3)[Gal(b1-4)GlcNAc(b1-3)Gal(b1-4)GlcNAc(b1-3)Gal(b1-4)GlcNAc(b1-3)Gal(b1-4)GlcNAc(b1-3)Gal(b1-4)GlcNAc(b1-2)Man(a1-6)]Man(b1-4)GlcNAc(b1-4)GlcNAc
# In short: as §1
# [3] = biological target: Gal(b1-4)GlcNAc(b1-6)[Gal(b1-3)]GalNAc
# In short: as §1
# [4] = biological target: Gal3S(b1-4)[Fuc(a1-3)]GlcNAc6S
# In short: as §1
# Gal6S(b1-3)GlcNAc6S = biological target: Gal6S(b1-3)GlcNAc6S
# In short: as §1
# Gal6S(b1-4)GlcNAc6S = biological target: Gal6S(b1-4)GlcNAc6S
# In short: as §1
# [5] = biological target: GalNAc(b1-4)GlcNAc(b1-3)GalNAc(b1-4)GlcNAc
# In short: as §1
# Glc(a1-4)Glc = biological target: Glc(a1-4)Glc
# In short: as §1
# GlcA(b1-6)Gal = biological target: GlcA(b1-6)Gal
# In short: as §1
# [6] = biological target: GlcNAc(a1-3)Gal(b1-4)GlcNAc
# In short: as §1
# GlcNAc(b1-3)Gal = biological target: GlcNAc(b1-3)Gal
# In short: as §1
# [7] = biological target: GlcNAc(b1-4)Gal(b1-4)GlcNAc
# In short: as §1
# Man(a1-3)[Man(a1-6)]Man = biological target: Man(a1-3)[Man(a1-6)]Man
# In short: as §1
# [8] = biological target: Man(a1-3)[Man(a1-6)]Man(a1-6)[Man(a1-3)]Man
# In short: as §1
# [9] = biological target: Neu5Ac(a2-3)Gal(b1-3)GalNAc6S
# In short: as §1
# [10] = biological target: Neu5Ac(a2-3)Gal(b1-3)GlcNAc(b1-2)Man(a1-3)[Neu5Ac(a2-3)Gal(b1-3)GlcNAc(b1-2)Man(a1-6)]Man(b1-4)GlcNAc(b1-4)GlcNAc
# In short: as §1
# [11] = biological target: Neu5Ac(a2-3)Gal(b1-3)[Fuc(a1-4)]GlcNAc(b1-3)Gal(b1-4)[Fuc(a1-3)]GlcNAc
# In short: as §1
# [12] = biological target: Neu5Ac(a2-3)Gal(b1-4)GlcNAc(b1-3)Gal(b1-4)[Fuc(a1-3)]GlcNAc
# In short: as §1
# [13] = biological target: Neu5Ac(a2-3)Gal(b1-4)[Fuc(a1-3)]GlcNAc(b1-3)Gal
# In short: as §1
# [14] = biological target: Neu5Ac(a2-3)[GalNAc(b1-4)]Gal(b1-4)GlcNAc
# In short: as §1
# [15] = biological target: Neu5Ac(a2-6)Gal(b1-4)GlcNAc(b1-2)Man(a1-3)[Gal(b1-4)GlcNAc(b1-2)Man(a1-6)]Man(b1-4)GlcNAc(b1-4)GlcNAc
# In short: as §1
# [16] = biological target: Neu5Ac(a2-6)Gal(b1-4)GlcNAc(b1-2)Man(a1-3)[Man(a1-6)]Man(b1-4)GlcNAc(b1-4)GlcNAc
# In short: as §1
# [17] = biological target: Neu5Ac(a2-6)Gal(b1-4)GlcNAc(b1-2)Man(a1-3)[Neu5Ac(a2-6)Gal(b1-4)GlcNAc(b1-2)Man(a1-6)]Man(b1-4)GlcNAc(b1-4)[Fuc(a1-6)]GlcNAc
# In short: as §1
# [18] = biological target: Neu5Ac(a2-6)Gal(b1-4)GlcNAc(b1-2)Man(a1-6)[Gal(b1-4)GlcNAc(b1-2)Man(a1-3)]Man(b1-4)GlcNAc(b1-4)GlcNAc
# In short: as §1
# [19] = biological target: Neu5Ac(a2-6)GalNAc(b1-4)GlcNAc6S
# In short: as §1
# Neu5Ac(a2-8)Neu5Ac = biological target: Neu5Ac(a2-8)Neu5Ac
# In short: as §1
# [20] = biological target: Neu5Gc(a2-3)Gal(b1-4)GlcNAc
# In short: as §1
# [21] = biological target: Neu5Gc(a2-8)Neu5Gc(a2-3)Gal(b1-4)GlcNAc(b1-3)Gal(b1-4)GlcNAc
# In short: as §1
binder,measurement,setting,value
"Epa1-NP-mutant-Y228W (Candida glabrata), Q6VBJ0 (protein) MILNPALFLNKCVCIYTTLILLLLTNGGYATSSNDISLASKDPTTFPLGCSPDITTPKKGLSMELYSYDFRKKGSYPCWDAAYLDPNYPRTGYKSHRLLAKVDGVTGNINFYYHATKGCTPQLGHLPASYNYPKPLTMTNFTMLLYGYFRPKVTGFHTFTISADDLLFVNFGAGNAFDCCRRDSSADHFGNYQAYAIWGSKTAKDELTVHLDAGVYYPIRLFYNNREWDGALSFTFKTESNENTVSDFSEYFFSLDDTEEGCPGLISYDSSCASVKTSKIIGIDYHTETPNENLVPITKTIYHLGIPCTGTTTTPLCGSGFYDPLANKCVTINTSSTSSVTKTTSHTTSKEVSFHSSISSQKTLIPKSIPSPYGPIKSQSIPTEMETSSEISSSEYAFSDVISTPSHSPYTKKHSSLNSSSYTSTVIHSLTSYSISQGIFSTSLSEQNITSKSSTDKFSTATSMSNNITQSSIIISQFSTNNENYTTTSMHTSSDKISTETLNNSISTTTSILFSNSSTILKNNTTIISSDKDTHYHPVNPTIVCSTNKTEIICASITQPSISNSNNHWSSSVLKFNSTTVRSTLPSSAGSNETSINVPFSSSTESNTSTSSTSTSNSKMVRSTLPSSAGSNETSISVPFSSSTESNTSTSSTSTSNSKMVRSTLPSSAGSNETSINVPFSSSTESNTSTSSTSTSNSKTVRSTPFSSAGIIMTSLSQRNNKSASSYASSNSKCYNTADSCRKVHSTPSYLLTSSYTSEGVDYDCSLVSTKLKINDTNCVNNKHTTKSCLKTSVTTTIPTLEIKTARKSSSNTIGLHSYPTSSPNKSISSAPIIGYISSFKTIKTASPSYQTSDLTTITTITSLNNPGSTAVENTHESNDKSRKTSSNDISSKHSVIKETKDAVESSNKSHQTNTLKCSSIIIASSSHNSYESLGGTTLTLTLSKVYSPQNNDTLPFLEISEVNPSRTVLPESSKMMQYLTSTEERNKTARNTIATNIVSISTFHFEGEGNAIRMGYTQLLLMLIGIIVMNIGT",glycan array binding signal (z-score),[1],3.05
same,glycan array binding signal (z-score),[2],1.78
same,glycan array binding signal (z-score),[3],2.77
same,glycan array binding signal (z-score),[4],-0.015
same,glycan array binding signal (z-score),Gal6S(b1-3)GlcNAc6S,0.205
same,glycan array binding signal (z-score),Gal6S(b1-4)GlcNAc6S,3.63
same,glycan array binding signal (z-score),[5],-0.329
same,glycan array binding signal (z-score),Glc(a1-4)Glc,-0.29
same,glycan array binding signal (z-score),GlcA(b1-6)Gal,0.341
same,glycan array binding signal (z-score),[6],-0.131
same,glycan array binding signal (z-score),GlcNAc(b1-3)Gal,-0.421
same,glycan array binding signal (z-score),[7],-0.126
same,glycan array binding signal (z-score),Man(a1-3)[Man(a1-6)]Man,-0.183
same,glycan array binding signal (z-score),[8],-0.095
same,glycan array binding signal (z-score),[9],-0.312
same,glycan array binding signal (z-score),[10],-0.117
same,glycan array binding signal (z-score),[11],0.021
same,glycan array binding signal (z-score),[12],-0.295
same,glycan array binding signal (z-score),[13],-0.343
same,glycan array binding signal (z-score),[14],-0.228
same,glycan array binding signal (z-score),[15],-0.285
same,glycan array binding signal (z-score),[16],0.235
same,glycan array binding signal (z-score),[17],-0.238
same,glycan array binding signal (z-score),[18],-0.14
same,glycan array binding signal (z-score),[19],-0.172
same,glycan array binding signal (z-score),Neu5Ac(a2-8)Neu5Ac,-0.272
same,glycan array binding signal (z-score),[20],-0.19
same,glycan array binding signal (z-score),[21],-0.388
